# Results as given in the supplement of paper PMC8387472.
# ± gives the standard deviation of the averaged measurements.
# System: mESC LDLR-Dup GFP reporter (SpCas9 MH-deletion repair)
# Experiment: fraction of GFP+ cells relative to DMSO control (fold change); higher = more MH-deletion repair to in-frame LDLR (or more editing)
# Conditions: 2 µM; 7 days post-transfection
row,SMILES,fraction of GFP+ cells
1,CC1COc2c(N3CCN(C)CC3)c(F)cc3c(=O)c(C(=O)O)cn1c23 (stereo not drawn) [Ofloxacin],1.08 ± 0.19
2,O=C(NO)c1cccc(C(=O)NCCc2ccccc2)c1,0.743 ± 0.17
3,COc1ccc(-c2oc3c(CC=C(C)C)c(O[C@@H]4O[C@H](CO)[C@@H](O)[C@H](O)[C@H]4O)cc(O)c3c(=O)c2O[C@@H]2O[C@@H](C)[C@H](O)[C@@H](O)[C@H]2O)cc1 [Icariin],1.26 ± 0.2
